# Measured values reported in PubChem BioAssay (NCATS).
# Results filed as inconclusive are left out. A call without a number means that no potency is given here. Unmarked numbers belong to inactive results. Calls of active or inactive are those of the source. The call rests on the fitted dose curve; in most records, active means well fitted cell-killing curve with a large enough effect; inconclusive means small, poorly fitted or top-dose-only effect; inactive means flat fitted curve, though single readings scatter.
# Assay: NCATS anti-infectives library activity on HEK293 viability as a counter-qHTS vs the C. elegans viability qHTS (AID 1745854)
# Procedure, shortened: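 HEK293 cells, 1500 per well, exposed 24 hr at 37C in 5% CO2 to compounds in a 1:5 titration, up to 41.7 uM final. Viability read as CellTiter-Glo luminescence after 10 min at room temperature.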
compound,measurement,value
O=C(Nc1ccccc1F)N[C@H]1N=C(c2ccccc2)c2ccccc2NC1=O,Potency,inactive
